# Source: PubChem
# CHX counter = counter-screen hit for Shiga toxin inhibitors, cycloheximide | AID 2314 | max response, % | hit rate 12% among 300,000 | cell reporter, cycloheximide protein synthesis inhibition counterscreen; in the data active = max response mostly above about 13%, no sharp cut-off; inactive = mostly below about 14%; note: read at 38.3 µM for the half of the compounds with a filed dose; 0% is about no effect
# RE007 growth inh = less growth of the S. pombe RE007 Vpr strain | S. pombe RE007 Vpr strain, BacTiter-Glo ATP luminescence, 24 h | Potency, µM (highest dose often 92.2 µM), inactives show at the top dose activity change, negative = less growth, most hits filed as inhibitors | hit rate 0.21% among 360,000; active = well fitted falling curve with a large enough effect; inconclusive = small, poorly fitted or top-dose-only effect; inactive = no such curve, though single readings can be large or run the other way; note: potency is the fitted concentration of half-maximal effect; % is set by controls: 0 for no effect and ±100 for the full control effect; nearly all actives have a fitted effect of over 50% in size
#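 Fission yeast RE007 carrying one integrated HIV-1 vpr copy, seeded at OD 0.01 in PMG+AL medium with 23 nL pinned compound. Grown 24 h at 30 degrees; viability read by BacTiter-Glo luminescence after 5 min.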
# LmPK inhibitor = inhibitors of Leishmania mexicana pyruvate kinase; Q27686; purified LmPK, Kinase-Glo ATP luminescence, 1 h; Potency, µM (highest dose often 57.5 µM), inactives show at the highest dose activity change, negative = inhibition, usual class: inhibitors; hit rate 0.37% among 290,000; AID 1721; note: potency is the fitted concentration of half-maximal effect; % is set by controls: 0 for no effect and ±100 for the full control effect
# Target sequence (Q27686 whole entry, looked up): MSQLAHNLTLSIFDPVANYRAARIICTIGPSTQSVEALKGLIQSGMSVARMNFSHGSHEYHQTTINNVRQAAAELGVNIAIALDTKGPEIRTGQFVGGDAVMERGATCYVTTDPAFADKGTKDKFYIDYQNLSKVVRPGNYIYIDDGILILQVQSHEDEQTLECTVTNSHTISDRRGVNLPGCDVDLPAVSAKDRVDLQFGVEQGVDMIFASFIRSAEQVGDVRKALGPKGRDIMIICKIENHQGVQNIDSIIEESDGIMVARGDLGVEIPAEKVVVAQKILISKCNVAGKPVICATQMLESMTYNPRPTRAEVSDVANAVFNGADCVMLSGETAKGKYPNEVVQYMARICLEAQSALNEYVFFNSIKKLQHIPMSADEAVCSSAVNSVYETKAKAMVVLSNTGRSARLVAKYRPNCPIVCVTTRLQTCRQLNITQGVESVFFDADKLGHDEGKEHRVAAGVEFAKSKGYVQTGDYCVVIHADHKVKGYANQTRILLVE
#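 Purified LmPK (0.1 nM) with 0.5 mM PEP and 0.1 mM ADP in imidazole buffer pH 7.2 with MgCl2/KCl, 1 h at room temperature. ATP formed was read by luciferase luminescence and normalized to no-enzyme and uninhibited controls.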
# Shiga toxin inh = Shiga toxin inhibition. Vero cells, Shiga toxin protein synthesis inhibition reporter. hit rate 9.2% among 290,000. AID 2315. inhibition, % at 38.7 µM; in the data active = inhibition mostly above about 28%, no sharp cut-off; inactive = mostly below about 43%; note: 0% is about no effect
# Giardia FBPA inh = Giardia lamblia aldolase inhibition | purified Giardia FBPA | Potency, µM (top dose mostly 59.6 µM), inactives show at the top dose activity, negative = inhibition, actives largely listed as inhibitors | AID 2451 | A8B2U2 | hit rate 0.71% among 290,000; note: potency is the fitted concentration of half-maximal effect; % is set by controls: 0 for no effect and ±100 for the full control effect; nearly all actives have a fitted effect of over 55% in size
#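 Giardia FBPA (40 nM reagent) was preincubated 10 min at RT with compound (up to 57.5 uM final), then substrate plus GAPDH/TPI/NAD/arsenate coupling system with diaphorase/resazurin was added; resorufin fluorescence (525/598 nm) was read after 20 min.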
# Tb PYK inh = T. brucei pyruvate kinase inhibition; Q57TT1; TbPYK enzyme, Kinase-Glo Plus ATP luminescence, 45 min; Potency, µM (doses to about 76.8 µM), for inactives: at the highest dose activity, negative = inhibition, actives largely listed as inhibitors; hit rate 0.12% among 410,000; AID 624173; note: potency is the fitted concentration of half-maximal effect; % is set by controls: 0 for no effect and ±100 for the full control effect; nearly all actives have a fitted effect of over 50% in size
#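 Activity of T. brucei pyruvate kinase was followed by Kinase-Glo Plus luminescence after the enzyme reacted 45 min at room temperature with 130 uM ADP (final) and substrate. Test compounds were added before ADP at multiple concentrations.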
# The depositor's hits bear a star; ? = inconclusive; . = not tested or not shown; + = active, no number; [ ] = another dose, or the depositor's remark. The sample as a whole holds a higher share of hits than the screen did. Unless noted, calls come from the whole dose curve; as a rule, active = well fitted curve in the direction sought with a large enough effect; inconclusive = small, poorly fitted or top-dose-only effect, or another doubt; inactive = no such curve, though single readings can be large; an effect the other way counts as inactive or inconclusive.
SMILES,CHX counter,RE007 growth inh,LmPK inhibitor,Shiga toxin inh,Giardia FBPA inh,Tb PYK inh
O=C(Nc1ccc(OC(F)F)cc1)c1ncc(Cl)c(Cl)c1Cl,14,-15%,4%,10,0%,4%
COC(=O)N/N=C/c1cc(OC)c(O)c([N+](=O)[O-])c1,92*,2%,-7%,77*,-12%,-13%
O=C(Nc1cc(Cl)ccc1O)c1cc(-c2ccco2)on1,40*,-6%,-2%,80*,-6%,-1%
O=C(NCc1ccccn1)C1CCCCC1,-2,-17%,0%,-5,6%,-4%
O=C(Nc1cccc(Cl)c1N1CCCC1)c1cccc(-c2cc3ccccc3oc2=O)c1,26*,-7%,1%,39,-8%,1%
c1cn2c(Nc3ccc4c(c3)OCCO4)c(-c3ccc(N4CCOCC4)cc3)nc2cn1,24*,-3%,-8%,53*,-7%,7%
O=c1oc2cc(O)ccc2c2oc3cc(O)ccc3c12,13*,-1%,-5%,31*,1%,-10%
COc1ccc(-c2nc3c(c4c2C[C@H](c2ccccc2)OC4)CN(S(=O)(=O)c2ccc(C#N)cc2)CC3)c(C)c1,.,.,-4%[11.5 µM],.,3%[12.9 µM],.
CS(=O)(=O)Nc1cc2occ(NC=O)c(=O)c2cc1Oc1ccccc1,.,.,.,.,.,-2%
CCOC(=O)C1(CC2CC2)CCN(C(=O)c2cc(C3CC3)nc3ccccc23)CC1,34*,0%,-9%,55*,-19%,3%
N#Cc1nc(/C=C/c2ccccc2)oc1NCCCN1CCOCC1,33*,-2%,-2%,83*,-9%,-5%
O=C(NS(=O)(=O)c1ccc(F)cc1)O[C@@H]1C(=O)c2cc(Br)ccc2O[C@H]1c1ccc2c(c1)OCO2,.,.,.,.,-1%,.
COC(=O)N1C2=C(c3ccccc3[C@@H]1CC(=O)Nc1ccc(Br)cc1)[C@@H]1C(=O)N(c3ccccc3)C(=O)[C@@H]1[C@H](C)C2,.,.,-3%[11.5 µM],.,-1%[12.9 µM],.
O=C(Nc1nnc(-c2ccccc2F)s1)c1cccnc1,23*,-18%,-5%,45*,-2%,1%
COc1ccc(-n2nnc3c(SCC(=O)NCc4ccco4)ncnc32)cc1,19*,0%,1%,20,0%,-8%
COc1ccc(CNC(=O)CCc2c(C)nc3nc(CNC(=O)OC(C)(C)C)nn3c2C)cc1,.,.,.,.,.,-3%
O=C(Cc1ccccc1F)c1ccc(O)cc1O,10,3%,2%,21,15%,-3%
CCNc1ncc2nc(-c3ccc(OC)cc3)c(=O)n(CCC#N)c2n1,.,.,.,.,-4%,.
Cc1ccc(OCC(=O)NNC(=O)C2CCCO2)c(C)c1 (configuration not stated),21*,-3%,-2%,12,3%,4%
CC(=O)N1CCN(S(=O)(=O)c2cccc(C(=O)Nc3ccc(C)cn3)c2)CC1,45*,4%,3%,77*,0%,-5%
Cc1nc2nc(-c3ccc(Cl)cc3)[nH]n2c(=O)c1C,5,.,1%,38*,?,.
Cc1ccc(-c2nc(-c3cc4cccc(OCc5cccc(F)c5)c4oc3=O)no2)cc1,.,.,.,.,.,1%
CCC(=O)Nc1cccc(NC(=S)NC(=O)c2cccs2)c1,40*,-5%,-1%,110*,?,-5%
CNc1cnn(-c2ccc(C)cc2)c(=O)c1Cl,40*,15%,-4%,81*,5%,-13%
CC(=O)OCC(NC(=O)C(COCc1ccccc1)NC(=O)OC(C)(C)C)C1OC(n2cc(F)c(=O)[nH]c2=O)C(OC(C)=O)C1OC(C)=O (configuration not stated),-2,.,.,-7,2%,.
NC(=O)c1ccc(NC(=O)c2cnc3ccccc3n2)cc1,37*,3%,-4%,80*,0%,1%
COC(=O)c1c(-c2cccs2)csc1NC(=O)COc1ccc(C(C)(C)C)cc1,.,.,.,.,.,-13%
CCOC(=O)c1c(NC(=O)/C=C/c2ccc(OCC)cc2)sc2c1CCCC2,.,.,.,.,.,4%
Cc1cccc(/C=N/NC(=O)c2ccc(NC(=O)c3ccc(F)cc3)cc2)n1,9,-5%,-5%,45,6%,-9%
C(/CCc1ccccc1)=N\Nc1nc2ccccc2[nH]1,27*,14%,-29%,47*,-3%,-2%
